# Data from ChEMBL document CHEMBL1961873, “Compounds: GSK PKIS; Assays: Nanosyn kinase panel” (2012).
# Assays:
# [1] = target: T1, Serine/threonine-protein kinase D2 (Homo sapiens) (UniProt Q9BZL6); details: at 1 µM;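 also: mean value of PRKD2 inhibition, from the GSK PKIS screening panel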
# T1 sequence (whole entry): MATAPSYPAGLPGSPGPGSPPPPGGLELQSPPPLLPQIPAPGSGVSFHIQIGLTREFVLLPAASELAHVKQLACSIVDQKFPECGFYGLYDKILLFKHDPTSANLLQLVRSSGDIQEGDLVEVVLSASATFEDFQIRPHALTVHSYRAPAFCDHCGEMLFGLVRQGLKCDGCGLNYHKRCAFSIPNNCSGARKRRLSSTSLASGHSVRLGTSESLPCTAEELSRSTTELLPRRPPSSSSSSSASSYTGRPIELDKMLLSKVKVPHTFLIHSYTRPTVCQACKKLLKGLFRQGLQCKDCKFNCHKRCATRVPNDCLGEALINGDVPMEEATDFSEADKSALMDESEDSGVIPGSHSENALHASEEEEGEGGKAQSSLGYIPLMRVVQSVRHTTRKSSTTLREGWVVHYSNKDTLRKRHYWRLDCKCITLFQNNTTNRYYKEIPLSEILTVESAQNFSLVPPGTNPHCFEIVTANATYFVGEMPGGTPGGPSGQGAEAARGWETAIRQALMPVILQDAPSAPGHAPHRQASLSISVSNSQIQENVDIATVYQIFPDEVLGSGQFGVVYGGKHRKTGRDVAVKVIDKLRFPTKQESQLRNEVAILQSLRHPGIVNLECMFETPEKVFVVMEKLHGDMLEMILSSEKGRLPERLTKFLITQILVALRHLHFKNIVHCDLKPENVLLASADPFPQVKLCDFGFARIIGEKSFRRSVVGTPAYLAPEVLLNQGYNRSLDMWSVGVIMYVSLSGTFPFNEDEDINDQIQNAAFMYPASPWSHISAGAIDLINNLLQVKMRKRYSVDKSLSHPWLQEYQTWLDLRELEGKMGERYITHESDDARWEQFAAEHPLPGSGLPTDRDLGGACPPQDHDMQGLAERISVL
# [2] = target: T2, Serine/threonine-protein kinase D3 (Homo sapiens) (UniProt O94806); details: at 0.1 µM
# T2 sequence (whole entry): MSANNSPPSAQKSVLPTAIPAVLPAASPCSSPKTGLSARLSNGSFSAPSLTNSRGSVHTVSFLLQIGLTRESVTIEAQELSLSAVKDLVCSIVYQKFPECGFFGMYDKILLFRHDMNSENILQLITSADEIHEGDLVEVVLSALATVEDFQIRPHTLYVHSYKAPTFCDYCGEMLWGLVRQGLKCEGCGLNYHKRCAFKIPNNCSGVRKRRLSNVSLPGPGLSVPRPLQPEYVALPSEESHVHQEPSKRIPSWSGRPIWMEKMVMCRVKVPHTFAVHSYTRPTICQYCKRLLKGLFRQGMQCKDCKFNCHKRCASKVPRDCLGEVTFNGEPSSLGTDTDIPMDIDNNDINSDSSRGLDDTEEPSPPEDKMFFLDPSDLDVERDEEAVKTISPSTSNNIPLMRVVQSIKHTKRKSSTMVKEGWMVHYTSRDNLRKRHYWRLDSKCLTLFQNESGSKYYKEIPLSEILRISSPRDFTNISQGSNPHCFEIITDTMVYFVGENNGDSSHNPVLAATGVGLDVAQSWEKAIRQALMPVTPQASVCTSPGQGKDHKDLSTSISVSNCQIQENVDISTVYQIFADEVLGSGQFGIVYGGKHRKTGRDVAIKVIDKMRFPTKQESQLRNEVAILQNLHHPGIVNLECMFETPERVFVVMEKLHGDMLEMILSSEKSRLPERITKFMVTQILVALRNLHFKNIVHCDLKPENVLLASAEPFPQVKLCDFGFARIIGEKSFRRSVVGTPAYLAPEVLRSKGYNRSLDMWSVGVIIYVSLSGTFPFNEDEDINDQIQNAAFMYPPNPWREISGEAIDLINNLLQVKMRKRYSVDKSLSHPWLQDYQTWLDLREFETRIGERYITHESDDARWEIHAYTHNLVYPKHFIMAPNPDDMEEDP
# [3] = target: T2, Serine/threonine-protein kinase D3 (Homo sapiens); details: at 1 µM
# [4] = target: T3, cGMP-dependent protein kinase 1 (Homo sapiens) (UniProt Q13976); details: at 0.1 µM
# T3 sequence (whole entry): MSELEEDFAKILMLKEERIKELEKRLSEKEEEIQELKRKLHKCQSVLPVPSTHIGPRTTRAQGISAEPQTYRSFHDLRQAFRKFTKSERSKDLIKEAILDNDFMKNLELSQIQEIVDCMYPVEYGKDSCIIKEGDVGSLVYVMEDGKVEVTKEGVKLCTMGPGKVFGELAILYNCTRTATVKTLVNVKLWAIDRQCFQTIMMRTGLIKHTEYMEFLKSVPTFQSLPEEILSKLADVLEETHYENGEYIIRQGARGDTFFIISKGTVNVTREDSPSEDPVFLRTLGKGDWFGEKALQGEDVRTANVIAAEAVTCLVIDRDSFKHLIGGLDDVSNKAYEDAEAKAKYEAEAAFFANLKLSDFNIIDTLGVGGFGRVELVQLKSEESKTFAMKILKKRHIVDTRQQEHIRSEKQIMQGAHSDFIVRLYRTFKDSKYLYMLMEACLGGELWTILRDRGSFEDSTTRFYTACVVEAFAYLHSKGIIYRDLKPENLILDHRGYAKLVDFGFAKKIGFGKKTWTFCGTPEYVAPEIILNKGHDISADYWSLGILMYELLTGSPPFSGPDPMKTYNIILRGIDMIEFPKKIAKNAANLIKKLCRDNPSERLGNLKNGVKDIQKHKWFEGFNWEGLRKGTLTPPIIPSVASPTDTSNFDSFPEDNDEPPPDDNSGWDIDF
# [5] = target: T3, cGMP-dependent protein kinase 1 (Homo sapiens); details: at 1 µM
# [6] = target: T4, cGMP-dependent protein kinase 2 (Homo sapiens) (UniProt Q13237); details: at 0.1 µM
# T4 sequence (whole entry): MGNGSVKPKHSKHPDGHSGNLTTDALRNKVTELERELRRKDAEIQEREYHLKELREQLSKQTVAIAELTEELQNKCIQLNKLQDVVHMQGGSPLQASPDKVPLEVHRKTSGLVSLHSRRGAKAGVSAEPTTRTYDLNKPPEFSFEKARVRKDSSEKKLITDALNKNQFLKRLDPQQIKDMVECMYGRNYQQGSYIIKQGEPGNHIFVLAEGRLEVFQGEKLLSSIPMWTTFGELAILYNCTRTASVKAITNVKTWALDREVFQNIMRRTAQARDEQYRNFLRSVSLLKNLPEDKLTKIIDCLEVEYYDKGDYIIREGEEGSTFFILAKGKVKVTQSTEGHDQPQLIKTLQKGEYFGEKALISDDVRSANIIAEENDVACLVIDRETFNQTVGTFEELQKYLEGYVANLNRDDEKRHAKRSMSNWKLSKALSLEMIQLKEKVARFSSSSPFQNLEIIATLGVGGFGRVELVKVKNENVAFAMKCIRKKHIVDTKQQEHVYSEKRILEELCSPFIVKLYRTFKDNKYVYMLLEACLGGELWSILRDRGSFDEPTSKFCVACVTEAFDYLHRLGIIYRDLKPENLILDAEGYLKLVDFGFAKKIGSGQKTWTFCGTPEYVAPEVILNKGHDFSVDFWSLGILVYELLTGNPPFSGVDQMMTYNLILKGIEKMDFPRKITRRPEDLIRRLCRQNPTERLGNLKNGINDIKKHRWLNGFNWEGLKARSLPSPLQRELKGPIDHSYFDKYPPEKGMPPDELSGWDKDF
# [7] = target: T4, cGMP-dependent protein kinase 2 (Homo sapiens); details: at 1 µM
# [8] = target: T5, cAMP-dependent protein kinase catalytic subunit PRKX (Homo sapiens) (UniProt P51817); details: at 0.1 µM
# T5 sequence (whole entry): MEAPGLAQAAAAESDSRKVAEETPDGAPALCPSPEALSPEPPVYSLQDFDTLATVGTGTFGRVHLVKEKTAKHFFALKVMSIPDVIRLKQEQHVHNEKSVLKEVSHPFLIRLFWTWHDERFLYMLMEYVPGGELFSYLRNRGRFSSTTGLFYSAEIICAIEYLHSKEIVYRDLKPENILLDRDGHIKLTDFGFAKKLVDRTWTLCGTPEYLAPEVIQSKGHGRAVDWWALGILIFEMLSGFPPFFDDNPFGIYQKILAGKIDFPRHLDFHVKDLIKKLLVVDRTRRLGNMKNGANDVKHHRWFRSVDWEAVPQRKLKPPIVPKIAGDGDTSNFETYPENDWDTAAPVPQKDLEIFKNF
# [9] = target: T5, cAMP-dependent protein kinase catalytic subunit PRKX (Homo sapiens); details: at 1 µM
# [10] = target: Rho-associated protein kinase 1 (Homo sapiens) (UniProt Q13464); details: at 0.1 µM
# Rho-associated protein kinase 1 (Homo sapiens), sequence (Q13464 2-1354 limits assumed): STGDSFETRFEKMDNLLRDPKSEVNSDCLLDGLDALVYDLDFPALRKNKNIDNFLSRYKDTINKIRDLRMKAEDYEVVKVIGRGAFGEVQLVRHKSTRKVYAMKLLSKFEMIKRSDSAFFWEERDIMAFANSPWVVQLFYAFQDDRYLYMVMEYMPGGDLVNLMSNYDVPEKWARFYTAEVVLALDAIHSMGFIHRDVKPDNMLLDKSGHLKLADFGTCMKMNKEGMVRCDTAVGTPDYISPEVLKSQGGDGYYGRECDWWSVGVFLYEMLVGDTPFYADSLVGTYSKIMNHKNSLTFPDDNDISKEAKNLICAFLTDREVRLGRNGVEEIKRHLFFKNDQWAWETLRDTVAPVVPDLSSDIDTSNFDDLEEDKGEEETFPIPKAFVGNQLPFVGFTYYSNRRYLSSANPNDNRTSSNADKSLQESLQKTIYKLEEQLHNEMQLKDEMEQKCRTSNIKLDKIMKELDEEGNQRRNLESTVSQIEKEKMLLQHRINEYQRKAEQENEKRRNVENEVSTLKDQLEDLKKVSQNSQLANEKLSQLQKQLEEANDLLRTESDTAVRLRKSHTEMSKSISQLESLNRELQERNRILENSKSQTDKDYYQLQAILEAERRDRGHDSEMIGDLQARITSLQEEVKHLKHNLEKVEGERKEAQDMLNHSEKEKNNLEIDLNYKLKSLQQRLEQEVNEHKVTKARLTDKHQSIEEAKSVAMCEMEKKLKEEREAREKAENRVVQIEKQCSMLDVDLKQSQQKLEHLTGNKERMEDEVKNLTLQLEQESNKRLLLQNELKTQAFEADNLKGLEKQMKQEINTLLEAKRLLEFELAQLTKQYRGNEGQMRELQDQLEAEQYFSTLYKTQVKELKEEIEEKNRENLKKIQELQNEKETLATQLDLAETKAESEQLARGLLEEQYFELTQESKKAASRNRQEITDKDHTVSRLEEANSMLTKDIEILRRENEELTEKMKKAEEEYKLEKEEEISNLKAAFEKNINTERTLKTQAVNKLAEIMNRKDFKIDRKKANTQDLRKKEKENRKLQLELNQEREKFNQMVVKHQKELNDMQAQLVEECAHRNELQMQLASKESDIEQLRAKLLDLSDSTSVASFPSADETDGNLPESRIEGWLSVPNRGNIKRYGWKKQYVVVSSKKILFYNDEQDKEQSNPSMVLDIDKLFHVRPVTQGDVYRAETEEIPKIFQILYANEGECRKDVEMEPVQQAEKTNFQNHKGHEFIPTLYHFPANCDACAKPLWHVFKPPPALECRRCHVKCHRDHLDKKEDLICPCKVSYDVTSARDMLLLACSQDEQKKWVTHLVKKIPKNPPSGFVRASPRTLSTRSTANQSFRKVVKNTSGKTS
# [11] = target: Rho-associated protein kinase 1 (Homo sapiens) (UniProt Q13464); details: at 1 µM
# [12] = target: Rho-associated protein kinase 2 (Homo sapiens) (UniProt O75116); details: at 0.1 µM
# Rho-associated protein kinase 2 (Homo sapiens), sequence (O75116 whole entry, looked up): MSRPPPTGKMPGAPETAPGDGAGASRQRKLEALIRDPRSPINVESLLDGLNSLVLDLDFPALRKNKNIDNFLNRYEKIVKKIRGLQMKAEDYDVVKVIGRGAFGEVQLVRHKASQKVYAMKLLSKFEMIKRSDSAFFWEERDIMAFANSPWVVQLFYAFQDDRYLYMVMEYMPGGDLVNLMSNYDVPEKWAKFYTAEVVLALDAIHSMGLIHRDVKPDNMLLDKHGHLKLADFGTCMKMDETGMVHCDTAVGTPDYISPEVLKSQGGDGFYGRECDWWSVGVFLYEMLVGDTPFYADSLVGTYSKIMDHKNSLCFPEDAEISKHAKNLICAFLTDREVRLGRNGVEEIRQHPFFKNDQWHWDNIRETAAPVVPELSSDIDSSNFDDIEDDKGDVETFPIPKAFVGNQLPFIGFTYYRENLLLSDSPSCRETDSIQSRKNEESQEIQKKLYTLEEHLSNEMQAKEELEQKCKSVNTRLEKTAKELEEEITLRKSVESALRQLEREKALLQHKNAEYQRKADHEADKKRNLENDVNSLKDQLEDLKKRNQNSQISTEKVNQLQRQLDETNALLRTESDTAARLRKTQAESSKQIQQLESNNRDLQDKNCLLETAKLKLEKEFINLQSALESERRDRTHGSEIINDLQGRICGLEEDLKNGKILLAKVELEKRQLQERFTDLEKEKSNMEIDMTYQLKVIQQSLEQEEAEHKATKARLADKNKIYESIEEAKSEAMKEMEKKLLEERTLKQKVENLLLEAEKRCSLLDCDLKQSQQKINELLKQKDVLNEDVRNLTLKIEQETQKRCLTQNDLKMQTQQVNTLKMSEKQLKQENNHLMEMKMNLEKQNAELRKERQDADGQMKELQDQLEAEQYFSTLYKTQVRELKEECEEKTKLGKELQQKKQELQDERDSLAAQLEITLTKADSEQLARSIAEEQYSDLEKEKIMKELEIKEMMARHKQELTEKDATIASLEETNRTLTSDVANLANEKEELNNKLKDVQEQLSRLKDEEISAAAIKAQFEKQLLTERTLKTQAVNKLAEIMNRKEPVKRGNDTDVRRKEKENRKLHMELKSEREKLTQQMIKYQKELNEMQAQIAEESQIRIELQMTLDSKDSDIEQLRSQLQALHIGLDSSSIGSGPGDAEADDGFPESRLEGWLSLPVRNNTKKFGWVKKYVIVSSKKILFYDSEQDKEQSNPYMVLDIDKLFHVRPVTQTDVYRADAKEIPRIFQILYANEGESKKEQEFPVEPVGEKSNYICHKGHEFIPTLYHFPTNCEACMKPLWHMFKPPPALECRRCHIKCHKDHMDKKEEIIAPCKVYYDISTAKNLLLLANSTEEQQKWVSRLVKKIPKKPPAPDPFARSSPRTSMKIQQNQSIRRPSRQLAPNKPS
# [13] = target: Rho-associated protein kinase 2 (Homo sapiens) (UniProt O75116); details: at 1 µM
# [14] = target: Ribosomal protein S6 kinase alpha-1 (Homo sapiens) (UniProt Q15418); details: at 0.1 µM
# [15] = target: Ribosomal protein S6 kinase alpha-1 (Homo sapiens) (UniProt Q15418); details: at 1 µM
# [16] = target: Ribosomal protein S6 kinase alpha-3 (Homo sapiens) (UniProt P51812); details: at 0.1 µM
# Ribosomal protein S6 kinase alpha-3 (Homo sapiens), sequence (P51812 whole entry): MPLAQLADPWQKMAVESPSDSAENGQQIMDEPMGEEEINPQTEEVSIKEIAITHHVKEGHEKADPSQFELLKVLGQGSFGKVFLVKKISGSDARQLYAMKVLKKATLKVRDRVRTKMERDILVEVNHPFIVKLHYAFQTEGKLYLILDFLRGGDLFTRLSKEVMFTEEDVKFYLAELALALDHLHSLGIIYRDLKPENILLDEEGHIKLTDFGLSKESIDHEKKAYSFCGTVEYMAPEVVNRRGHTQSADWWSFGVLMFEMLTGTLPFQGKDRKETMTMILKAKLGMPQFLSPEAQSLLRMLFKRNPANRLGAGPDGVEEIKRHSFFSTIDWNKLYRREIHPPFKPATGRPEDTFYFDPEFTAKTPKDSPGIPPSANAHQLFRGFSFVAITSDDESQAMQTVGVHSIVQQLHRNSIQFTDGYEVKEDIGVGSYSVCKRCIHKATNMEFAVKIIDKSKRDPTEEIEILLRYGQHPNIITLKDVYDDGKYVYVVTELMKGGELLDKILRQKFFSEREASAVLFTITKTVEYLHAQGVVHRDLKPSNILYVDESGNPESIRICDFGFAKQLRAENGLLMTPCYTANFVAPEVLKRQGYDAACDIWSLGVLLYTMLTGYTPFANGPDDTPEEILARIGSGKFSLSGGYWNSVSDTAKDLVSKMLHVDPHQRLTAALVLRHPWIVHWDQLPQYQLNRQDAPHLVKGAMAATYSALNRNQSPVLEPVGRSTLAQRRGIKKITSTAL
# [17] = target: Ribosomal protein S6 kinase alpha-3 (Homo sapiens) (UniProt P51812); details: at 1 µM
# [18] = target: Ribosomal protein S6 kinase alpha-2 (Homo sapiens) (UniProt Q15349); details: at 0.1 µM
# Ribosomal protein S6 kinase alpha-2 (Homo sapiens), sequence (Q15349 whole entry): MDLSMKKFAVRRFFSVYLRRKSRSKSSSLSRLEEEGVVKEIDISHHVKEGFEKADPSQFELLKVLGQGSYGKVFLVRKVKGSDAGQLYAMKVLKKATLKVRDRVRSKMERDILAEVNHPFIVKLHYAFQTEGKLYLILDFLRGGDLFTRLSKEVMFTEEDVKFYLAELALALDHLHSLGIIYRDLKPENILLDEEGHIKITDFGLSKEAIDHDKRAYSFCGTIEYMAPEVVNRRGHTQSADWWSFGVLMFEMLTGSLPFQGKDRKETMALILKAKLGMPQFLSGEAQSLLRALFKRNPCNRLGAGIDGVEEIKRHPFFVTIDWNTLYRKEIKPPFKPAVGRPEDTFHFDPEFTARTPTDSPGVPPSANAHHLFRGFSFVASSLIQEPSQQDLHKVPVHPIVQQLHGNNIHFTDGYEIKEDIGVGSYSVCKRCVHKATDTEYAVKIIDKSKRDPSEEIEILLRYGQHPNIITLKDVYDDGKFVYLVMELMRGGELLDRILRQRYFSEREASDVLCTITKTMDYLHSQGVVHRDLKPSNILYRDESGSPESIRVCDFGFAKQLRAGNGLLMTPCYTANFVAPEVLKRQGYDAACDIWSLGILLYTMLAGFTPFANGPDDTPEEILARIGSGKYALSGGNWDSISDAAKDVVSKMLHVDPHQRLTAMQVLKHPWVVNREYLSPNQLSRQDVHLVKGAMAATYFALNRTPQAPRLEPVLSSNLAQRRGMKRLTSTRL
# [19] = target: Ribosomal protein S6 kinase alpha-2 (Homo sapiens) (UniProt Q15349); details: at 1 µM
# [20] = target: Ribosomal protein S6 kinase alpha-6 (Homo sapiens) (UniProt Q9UK32); details: at 0.1 µM;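 also: reported value is the mean inhibition of RSK4, from the GSK PKIS kinase inhibitor screen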
# Ribosomal protein S6 kinase alpha-6 (Homo sapiens), sequence (Q9UK32 whole entry): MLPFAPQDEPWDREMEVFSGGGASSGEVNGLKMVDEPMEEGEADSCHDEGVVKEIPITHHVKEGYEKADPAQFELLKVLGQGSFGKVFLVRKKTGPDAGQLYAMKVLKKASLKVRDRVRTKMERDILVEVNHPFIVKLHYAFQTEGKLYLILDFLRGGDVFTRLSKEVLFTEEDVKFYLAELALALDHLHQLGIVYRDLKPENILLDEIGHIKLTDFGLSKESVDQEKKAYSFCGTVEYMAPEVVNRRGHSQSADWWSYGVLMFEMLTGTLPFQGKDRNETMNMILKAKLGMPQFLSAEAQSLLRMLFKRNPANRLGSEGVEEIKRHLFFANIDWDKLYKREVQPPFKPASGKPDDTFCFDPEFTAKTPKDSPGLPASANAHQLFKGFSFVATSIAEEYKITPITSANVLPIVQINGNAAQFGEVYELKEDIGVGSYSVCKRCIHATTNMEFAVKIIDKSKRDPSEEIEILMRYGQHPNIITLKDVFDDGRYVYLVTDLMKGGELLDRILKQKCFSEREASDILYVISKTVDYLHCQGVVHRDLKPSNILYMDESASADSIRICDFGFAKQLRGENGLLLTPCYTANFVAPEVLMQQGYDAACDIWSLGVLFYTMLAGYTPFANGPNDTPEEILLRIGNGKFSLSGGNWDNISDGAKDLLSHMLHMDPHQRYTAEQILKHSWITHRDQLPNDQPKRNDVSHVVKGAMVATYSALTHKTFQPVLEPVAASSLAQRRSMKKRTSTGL
SMILES,inhibition [1],inhibition [2],inhibition [3],inhibition [4],inhibition [5],inhibition [6],inhibition [7],inhibition [8],inhibition [9],inhibition [10],inhibition [11],inhibition [12],inhibition [13],inhibition [14],inhibition [15],inhibition [16],inhibition [17],inhibition [18],inhibition [19],inhibition [20]
O=C(Nc1ccc(Oc2ccc3[nH]c(NC(=O)c4ccccc4)nc3c2)cc1)Nc1cc(C(F)(F)F)ccc1F,4.25%,3.06%,3.63%,2.01%,3.65%,1.4%,2.23%,1.55%,1.09%,0.24%,6.36%,3.35%,8.83%,1.17%,5.03%,0.81%,1.47%,3.12%,20.5%,1.69%
CCN(CC)Cc1ccc(Nc2nccc(-c3cnn4ncccc34)n2)cc1,64.4%,30.2%,62.6%,3.48%,14.9%,3.29%,13.7%,2.55%,4.27%,2.36%,9.36%,2.02%,13.7%,0.21%,2.52%,-0.63%,2.49%,2.26%,3.81%,0.43%
Cc1ccc(NC(=O)c2ccoc2)cc1-c1ccc(C(=O)NCC2CC2)cc1,3.55%,2.92%,2.95%,0.89%,1.09%,1.21%,1.02%,1.5%,0.55%,0%,-0.4%,0.78%,-1.14%,1.06%,0.4%,-0.62%,0.11%,2%,1.72%,-0.1%
CN(C)CCOc1ccc(-c2cc(-c3ccc4c(c3)CCC4=NO)c(-c3ccncc3)o2)cc1,1.9%,-0.84%,0.31%,-1.48%,3.68%,-0.1%,11.2%,-0.21%,-1.72%,-1.57%,-1.5%,-2.12%,-0.39%,-0.55%,-1.02%,-0.48%,-0.08%,-0.08%,0.83%,-0.45%
COc1cc(C)c(N(C)C(=O)CN(C)C)cc1Nc1nc(Nc2cccc(F)c2C(N)=O)c2cc[nH]c2n1,-0.62%,-1.31%,0.06%,0.67%,3.77%,2.1%,2.31%,0.78%,-0.64%,0.77%,1.48%,0.89%,-0.53%,1.17%,3.02%,1.14%,1.43%,1.84%,2.69%,1.67%
O=C(Nc1n[nH]c2nc(-c3ccc(O)cc3)c(Br)cc12)C1CC1,5.92%,5.64%,6.49%,3.5%,6.22%,5.14%,27.8%,3.04%,4.28%,0.72%,1.33%,4.18%,6.43%,7.28%,33%,10.3%,44.8%,22.4%,70.6%,16.4%
COc1cc(Nc2ncc3c(C)nc(-c4cccc(C(F)(F)F)c4)n3n2)cc(OC)c1OC,4.32%,2.48%,2.79%,0.96%,5.81%,4.61%,6.16%,3%,7.31%,-0.86%,2.39%,2.6%,8.14%,5.19%,26.7%,5.91%,31.8%,7.09%,37.1%,5.57%
